The source of these data is PubChem BioAssay (EPA / NIEHS).

The source made the active and inactive calls. The calls were made as follows: active = hit-call score of the fitted dose curve at least 0.9, where 1 is the maximum; inactive = score below 0.9.

The nature of this experiment: ATG_FoxO_CIS: Attagene CIS-FACTORIAL HepG2 Assay for human Forkhead box O (FoxO) (AID 2282943). The conditions noted are these: HepG2 Attagene cis-reporter, FoxO element, mRNA; actives raise or lower the signal. The protocol:
ATG_CIS is a cell-based, multiplexed-readout assay that uses HepG2, a human liver cell line, with measurements taken at 24 hours after chemical dosing in a 24-well plate.ATG_FoxO_CIS is one of 52 assay component(s) measured or calculated from the ATG_CIS assay. It is designed to make measurements of mRNA induction, a form of inducible reporter, as detected with fluorescence intensity signals by Reverse transcription polymerase chain reaction (RT-PCR) and Capillary electrophoresis technology.Data from the assay component ATG_FoxO_CIS was analyzed into 1 assay endpoint. This assay endpoint, ATG_FoxO_CIS, was analyzed with bidirectional fitting relative to DMSO as the negative control and baseline of activity. Using a type of inducible reporter, measures of mRNA for gain or loss-of-signal activity can be used to understand the reporter gene at the transcription factor-level as they relate to the gene FOXO1 and FOXO3. Furthermore, this assay endpoint can be referred to as a primary readout, because this assay has produced multiple assay endpoints where this one serves a reporter gene function. To generalize the intended target to other relatable targets, this assay endpoint is annotated to the dna binding intended target family, where the subfamily is forkhead box protein.
Human liver HepG2 cells are transiently transfected with multiple reporter transcription units (MRTUs) in 6-well plates using FuGene 6 reagent (Roche; 3 ml FuGene/1 mg DNA). The MRTU constructs are regulated by a cis-regulating element (promoter). […] A major difference between the CIS and TRANS system is that in CIS activities of endogenous TFs are measured, whereas the TRANS assay evaluates changes in activities of exogenous, chimeric NR-Gal4 proteins. […] At the end of 24 hour incubation, total RNA was isolated using TriZol reagent (Invitrogen). The isolated RNA is then reverse-transcribed using oligo(dT) primer and Mo-MLV reverse transcriptase (Invitrogen) with DNAse I (Ambion) treatment for 30 min. The one-tenth of the produced cDNA was amplified by PCR using Taq DNA polymerase (Invitrogen) and two reporter sequence-specific primers. The PCR products were fluorescently labeled by primer extension with 6-arboxyfluorescein (6-FAM) 5'-labeled reporter sequence-specific primer (2 min at 95 C, 20 s at 68 C and 10 min at 72 C) and these products were digested with 5U of HpaI (New England Biolabs) for 2h at 37 C. The fragments were purified using Qiaquick PCR columns (Qiagen), analyzed on an ABI 3130xL genetic analyzer (Applied Biosystems) with peak positions identified by using a set of X-rhodamine (ROX)-labeled MapMarker1000 molecular weight standards (BioVentures). The raw capillary electrophoresis data was processed using Attagraph software (Attagene).
Turning to `COCCOCCOCCOCCOC`, the outcome was inactive.

As for `CCOC(=O)[C@H](C)O`, the outcome was inactive.

With `Nc1ccc(N=Nc2ccccc2)c(N)n1`, the molecule was called inactive.

In the case of `FC(F)(F)C(=NOCC1OCCO1)c1ccc(Cl)cc1`, the molecule was classed as inactive.

For `CCOC(=O)c1ccc(N(C)C)cc1`, the molecule was classed as inactive.

For the molecule `CC(=O)OCC(=O)[C@@]12N=C(C)O[C@@H]1C[C@H]1[C@@H]3CCC4=CC(=O)C=C[C@]4(C)[C@H]3[C@@H](O)C[C@@]12C`, the call was inactive.

For the molecule `Cc1cc(C)c(C)cc1C`, the molecule was called inactive.

As for `O=C1OC(=O)c2cc(Oc3ccc4c(c3)C(=O)OC4=O)ccc21`, the call was inactive.

With `CCOC(=O)N1CCC(=C2c3ccc(Cl)cc3CCc3cccnc32)CC1`, the outcome was inactive.

For `CC(=O)CC(N)=O`, the molecule was called inactive.

On to `CO[Si](OC)(OC)c1ccccc1`, for which the call was inactive.

As for `CCCCCCCCC(=O)OCC`, the result was inactive.

`CC(C)(C)C(=O)C=Cc1ccc(Cl)cc1`: the outcome was inactive.

As to `Nc1ccc(-c2ccc(F)cc2)cc1`, the outcome was inactive.

Regarding `COC(=O)c1ccccc1OC`, the molecule was classed as inactive.

With `CCCCCCCCCCCCCCCC(=O)OCC`, the outcome was inactive.

For `CCCCCCCCO[C@@H]1O[C@H](CO)[C@@H](O)[C@H](O)[C@H]1O`, the molecule was called inactive.

As to `CCC(CO)CO`, the outcome was inactive.

With `CC1=NN(c2cc(S(=O)(=O)O)ccc2Cl)C(=O)C1N=Nc1ccccc1` (stereo not given), the molecule was classed as inactive.

`CCCCCCOc1cc(C)c(O)c(C)c1C`: the call was inactive.

Turning to `CCCc1ccc(OC)cc1`, the molecule was called inactive.

For the molecule `O=CN1CCCCC1`, the molecule was called inactive.

As to `COCC(C)N` (stereo not given), the outcome was inactive.

For `CC(=O)C=CC1C(C)=CCC(C)C1(C)C` (stereo not given), the molecule was classed as inactive.

For the molecule `CC/C=C\CCOC(=O)CCCCC`, the result was inactive.

In the case of `CCCCCCCCCCCCCCCCCC#N`, the result was inactive.

Take `CC1(C)O[C@@H]2C[C@H]3[C@@H]4C[C@H](F)C5=CC(=O)CC[C@]5(C)[C@H]4[C@@H](O)C[C@]3(C)[C@]2(C(=O)CO)O1`: the call was inactive.

Regarding `C=CC(C)(C)C`, the molecule was called inactive.

With `CCCCCCCCc1ccc(Nc2ccc(CCCCCCCC)cc2)cc1`, the molecule was called inactive.

For `COc1cc(C)ccc1C(C)C`, the result was inactive.

For `COC(=O)c1sccc1S(N)(=O)=O`, the molecule was called inactive.

For `CC1(C)O[C@@H]2C[C@H]3[C@@H]4C[C@H](F)C5=CC(=O)C=C[C@]5(C)[C@@]4(F)[C@@H](O)C[C@]3(C)[C@]2(C(=O)CO)O1`, the result was inactive.

As to `C=C[C@](C)(O)CC[C@@H]1[C@@]2(C)CCCC(C)(C)[C@@H]2CC[C@@]1(C)O`, the call was inactive.

Turning to `Cc1ccc(C2OC[C@@H]3OC(c4ccc(C)cc4)O[C@H]([C@H](O)CO)[C@@H]3O2)cc1` (stereo not given in full), the result was inactive.

As to `CCO[Si](CCCN=C=O)(OCC)OCC`, the result was inactive.

`NNC(=O)c1cccc(C(=O)NN)c1`: the molecule was classed as inactive.

Turning to `CCCCCCOC(=O)C(C)CC` (stereo not given), the outcome was inactive.

On to `SCCc1cnccn1`, for which the molecule was called inactive.

For `CC(C)(C)C(=O)CCc1ccc(Cl)cc1`, the molecule was called inactive.

In the case of `CC(C)(c1cc(Br)c(OCCO)c(Br)c1)c1cc(Br)c(OCCO)c(Br)c1`, the call was inactive.
